CYP2C19 activ – activators of human cytochrome P450 2C19 | recombinant CYP2C19, luciferin-H EGE luminescence; stronger effect = higher value; 0 = fully inhibited enzyme, 1 = untreated enzyme | activation factor at 5 µM | 96,000 tested, under 10 active | AID 1025;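 active means activation factor of at least 2 at 5 µM in the primary screen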
CYP2C9 act – activators of human CYP2C9; P11712; hit rate 1.4% among 96,000; activation factor at 5 µM; recombinant CYP2C9, luciferin-H conversion, luminescence; stronger effect = higher value; factor 1 = untreated enzyme, 0 = blocked;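 active means activation factor of 2 or more for CYP2C9 at a 5 µM dose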
PLAP activator – activates human placental alkaline phosphatase; P05187; purified PLAP enzyme, luminescent substrate read-out; stronger effect = higher value; activation fold at 20 µM; hit rate 1.2% among 96,000; AID 696; in the data active means activation fold above about 2
Target sequence (P05187 whole entry, looked up): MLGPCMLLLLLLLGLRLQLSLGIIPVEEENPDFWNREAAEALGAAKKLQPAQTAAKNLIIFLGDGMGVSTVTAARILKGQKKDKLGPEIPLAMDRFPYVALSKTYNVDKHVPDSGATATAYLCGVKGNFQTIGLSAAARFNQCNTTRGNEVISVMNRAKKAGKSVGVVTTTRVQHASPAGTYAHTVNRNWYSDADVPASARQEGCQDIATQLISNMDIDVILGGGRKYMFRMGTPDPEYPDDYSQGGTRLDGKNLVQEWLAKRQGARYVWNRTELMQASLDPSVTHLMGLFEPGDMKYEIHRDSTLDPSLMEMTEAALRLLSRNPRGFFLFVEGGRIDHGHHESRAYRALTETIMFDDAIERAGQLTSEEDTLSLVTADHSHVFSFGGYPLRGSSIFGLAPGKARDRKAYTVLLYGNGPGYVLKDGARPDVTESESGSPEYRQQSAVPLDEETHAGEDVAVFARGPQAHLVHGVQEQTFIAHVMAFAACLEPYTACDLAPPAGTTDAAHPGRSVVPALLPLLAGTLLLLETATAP
CYP2C19 inh – human CYP2C19 inhibition; hit rate 21% among 96,000; CYP2C19 Supersomes, luciferin-H EGE luminescence, 30 min; AID 778; inhibition, % at 5 µM; P33261;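 active means CYP2C19 inhibition above a set limit at 5 µM in the primary screen, cut at about 50% in these data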
CYP2C9 inh – human CYP2C9 inhibition. P11712. CYP2C9 Supersomes, luciferin-H conversion, luminescence. hit rate 20% among 96,000. inhibition, % at 5 µM. AID 777;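 active means blocking of liver enzyme CYP2C9 beyond about 50% at 5 µM, limit read from the data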
Large screens that a line does not name were inactive. Compounds with a hit are over-represented: about 31% of the library has one in this group of screens.

CCOC(=O)c1sc(N(Cc2ccccc2)C(=O)CSc2nnc(C3CC3)n2N)nc1C	CYP2C19 inh 62, CYP2C9 inh 99
Cc1cccc(C(CC(=O)N2CCCC2)c2ccccc2)c1O (stereo unspecified)	CYP2C19 inh 84, CYP2C9 inh 73
Cc1ccnc(NC(=O)C2CCC(CNc3c(N4CCCC4)c(=O)c3=O)CC2)c1 (stereo unspecified)	none
CCn1cc([N+](=O)[O-])c(C(=O)N2CCCC2)n1	CYP2C19 inh 56
O=C(N/C(=C\c1cccc([N+](=O)[O-])c1)C(=O)N1CCCCC1)c1cccs1	none
C=CCSc1nc2c(c(=O)n(C)c(=O)n2C)n1CC	none
Cc1csc(SCC(=O)c2c(N)n(CC(C)C)c(=O)n(C)c2=O)n1	none
N#CC1=C(N)Oc2n[nH]c(-c3cccs3)c2C1c1cccs1 (stereo unspecified)	none
O=C(NCc1ccco1)C(c1ccccc1)N(Cc1cccnc1)C(=O)Cn1nnc2ccccc21 (stereo unspecified)	none
Cc1c(C(=O)N2CCC(C(N)=O)CC2)sc(N)c1C#N	none
Cc1ccc(O)c(-c2cc(C(=O)Nc3ccc(S(=O)(=O)N4CC(C)OC(C)C4)cc3)[nH]n2)c1 (stereo unspecified)	none
Cc1ccc(Cl)cc1NC1=C/C(=N\S(=O)(=O)c2cccs2)c2ccccc2C1=O	CYP2C19 inh 66, CYP2C9 inh 92
Cn1c(SCc2c(F)cccc2Cl)nnc1-c1cccs1	none
O=C(c1cccc(Br)c1)N1CCN(C(=O)N2CCCCC2)CC1	CYP2C19 inh 76.6, CYP2C9 inh 61.1
CC1=CC(c2ccc(Cl)cc2)n2nc(NS(=O)(=O)c3ccc(C)cc3)nc2N1 (stereo unspecified)	CYP2C9 inh 70
Cc1ccc(-c2nnc3ccc(SCC(=O)N4CCc5ccccc54)nn23)cc1	CYP2C9 inh 99.7
COc1ccc2c(c1)Sc1ccccc1N2CCN(C)C	CYP2C19 inh 57.1
C=CCn1c(SCC(=O)Nc2cccc(C)c2)nnc1-c1cnccn1	CYP2C19 inh 95.6, CYP2C9 inh 53.2
N#CC1=C2C=CC=CN2CC1=O	none
O=C(C1CCCN(S(=O)(=O)c2cnc[nH]2)C1)N1CC(=O)N(CCc2ccccc2)C(=O)C1 (stereo unspecified)	none
N#C/C(=C\c1ccc(Cl)cc1)c1nc2ncccc2[nH]1	CYP2C9 inh 60.7
COCCn1c(Cc2ccccc2)nnc1SCC(=O)NC(C)(C)C	none
O=C(Nc1nncs1)Oc1ccccc1	none
CCCCOC(=O)CSC1=C(C#N)C(c2ccccc2OC)C(C#N)C(=O)N1 (stereo unspecified)	CYP2C19 inh 63.5, CYP2C9 inh 54.7
Cc1ccc(S(=O)(=O)NCc2ccco2)c(C)c1C	CYP2C9 act 3.5, CYP2C19 inh 56
CN(C)c1ccc(C(=O)OCc2ccccc2)cc1	none
COCc1cc(Sc2ccc(Br)cc2)nc(-c2ccccc2)n1	none
CCc1nc(NCC(C)C)c(C#N)c2c1COC(C)(C)C2	none
O=C(c1ccc(C#CC2(O)CCCCC2)cc1)N1CCOCC1	none
COc1ccc(N2C(=O)C3CCCN3C2c2cccc(Br)c2)cc1 (stereo unspecified)	CYP2C9 inh 52
Fc1ccc(NC(=S)Nc2ccc(F)c(Cl)c2)cc1Cl	CYP2C19 inh 98, CYP2C9 inh 86
CC1=CC(C)(C)N=C(Nc2ccc(C)cc2)S1	CYP2C19 inh 76
O=C(Nc1ccc(F)cc1F)c1ccc(-n2cncn2)nc1	CYP2C19 inh 99.5, CYP2C9 inh 76.4
CCC(NC(=O)c1cccc(Cn2cc([N+](=O)[O-])cn2)c1)c1ccc(C(C)C)cc1 (stereo unspecified)	CYP2C9 inh 96.0
Cc1nn(Cc2c(F)c(F)c(F)c(F)c2F)c(C)c1NC(=O)c1c(-c2ccccc2)nn(-c2ccccc2)c1C	none
COc1cc(NC(=O)C(C)C)ccc1NC(=O)c1ccco1	CYP2C9 inh 64.3
O=C(c1ccc(Cl)s1)N1CCN(c2nc3ccccc3s2)CC1	none
CS(=O)(=O)N1CCC(C(=O)Nc2ccc(Cl)c(C(F)(F)F)c2)CC1	none
Cc1noc(C)c1COC(=O)c1cc(=O)[nH]c2ccccc12	CYP2C19 inh 60, CYP2C9 inh 80
CCN1C(=O)/C(=C2\C=Cc3ccccc3N2CC)SC1=S	CYP2C19 inh 54.6
Cc1nc(N)sc1-c1csc(Nc2ccccn2)n1	CYP2C9 inh 61
CCSc1nnc(NC(=O)COc2ccccc2)s1	CYP2C19 inh 53.1, CYP2C9 inh 75.7
COc1ccc(OC)c(S(=O)(=O)Nc2cnc3ccccc3c2)c1	CYP2C19 inh 73
CCOC(=O)N1CCC(N2C(=O)c3ccccc3C2Nc2ccc3c(c2)OCCO3)CC1 (stereo unspecified)	none
COc1ccc(OC)c(S(=O)(=O)Nc2cccc(C(C)=O)c2)c1	CYP2C19 inh 98, CYP2C9 inh 66
O=C(c1cc2ccccc2oc1=O)N1CCN(c2ncccn2)CC1	CYP2C19 inh 87
O=C(NCC1CCCO1)c1cccs1 (stereo unspecified)	none
CC(=O)Nc1ccc2c(c1)N(C(=O)CN(C)C)c1ccccc1CC2	none
Brc1ccccc1-c1nnc(CSc2nnc3sc4ccccc4n23)o1	CYP2C19 inh 79
COC(=O)c1ccc(NS(=O)(=O)c2cc(C)ccc2OC)cc1	CYP2C9 inh 55
CCC(C(=O)Nc1nccs1)c1ccccc1 (stereo unspecified)	CYP2C19 inh 69
COc1cccc2c1N1C(=O)c3c(C(=O)O)cccc3C1CC2(C)C (stereo unspecified)	CYP2C9 inh 70
CC1(C)Cc2ccccc2-c2nc(-c3ccccc3)oc(=O)c21	none
CCCCCCc1nc2c(=O)[nH]c3ccccc3c2o1	none
O=C(CSc1nnnn1-c1ccccc1)NC(=O)Nc1ccc2c(c1)OCCO2	none
CCN1C(=O)/C(=C2\SC(=S)N(CCCOC)C2=O)c2ccccc21	CYP2C9 inh 51.6
O=C1c2ccccc2C(Nc2ccc(Cl)cn2)N1c1cccnc1 (stereo unspecified)	CYP2C19 inh 84.7
Cc1cccc(N(CC(=O)NC2CCCC2)C(=O)c2cc3cc4cccc(C)c4nc3s2)c1C	CYP2C9 inh 90
O=C(COC(=O)c1n[nH]c2ccccc12)NC(=O)NC12CC3CC(CC(C3)C1)C2	none
CC(=O)Nc1ccc(S(=O)(=O)NCCSCc2c(Cl)cccc2Cl)cc1	CYP2C19 inh 73.1, CYP2C9 inh 76.8
CCSc1nnc(NC(=O)c2cccc3ccccc23)s1	none
O=C(NCc1ccc2c(c1)OCO2)C1CCCN(S(=O)(=O)c2cccc3cccnc23)C1 (stereo unspecified)	none
Cc1cc(C)c2c(N)c(-c3nc4ccccc4[nH]3)sc2n1	CYP2C19 inh 52, CYP2C9 inh 57

Compound activity (PubChem BioAssay)
